Source: PubChem (National Center for Advancing Translational Sciences (NCATS))
Pf growth 96h – P. falciparum growth inhibition at 96 hour, primary screen for plastid delayed-death inhibitors; P. falciparum luciferase reporter growth, 96 h; Potency, µM (series often up to 28.7 µM), for inactives: at the top dose activity change, negative = inhibition, actives largely listed as inhibitors; actives 6.9% (n = 320,000); AID 504834; note: % is set by controls: 0 for no effect and ±100 for the full control effect
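Plates of compound plus infected erythrocytes (2% hematocrit, 0.05% parasitemia final) incubate 96 hours, 37 C, 5% CO2. Detection reagent added; reduced luminescence from the parasites' luciferase reporter flags inhibition.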
Sm TGR inh – blocks Schistosoma mansoni thioredoxin glutathione reductase; Potency, µM (top dose mostly 114 µM), for the others: top-dose activity change, negative = inhibition, hits mostly inhibitors; Q962Y6; purified TGR, DTNB reduction, TNB absorbance 405 nm; actives 3% (n = 360,000); note: % is set by controls: 0 for no effect and ±100 for the full control effect; nearly all actives have a fitted effect of over 60% in size
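TGR 20 nM + NADPH 100 uM (dispensed conc.), cpd preinc 15 min RT; start with NADPH (500 uM addition) then DTNB (15 mM addition). Kinetic TNB absorbance, 405 nm filter. Four-parameter Hill fit across titration.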
SARS PLpro yeast – SARS-CoV PLP inhibition in yeast. S. cerevisiae expressing SARS-CoV PLpro, growth rescue. Potency, µM (top dose mostly 32.9 µM), inactives show top-dose activity, positive = growth rescue, actives largely listed as activators. actives 0.19% (n = 330,000); calls by dose curve; note: 0% is about no effect; nearly all actives have a fitted effect of over 55% in size
AmpC inh detg – blocks E. coli AmpC beta-lactamase in detergent assay | actives 0.041% (n = 370,000) | P00811 | Potency, µM (highest dose often 114 µM), for inactives: at the highest dose activity change, negative = inhibition, most hits filed as inhibitors | AID 485294 | AmpC hydrolysis of nitrocefin, absorbance 480 nm, 0.01% Triton;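 note: 0% = no-compound wells and -100% = no-enzyme wells; nearly all actives have a fitted effect of over 25% in size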
Target sequence (P00811 whole entry, looked up): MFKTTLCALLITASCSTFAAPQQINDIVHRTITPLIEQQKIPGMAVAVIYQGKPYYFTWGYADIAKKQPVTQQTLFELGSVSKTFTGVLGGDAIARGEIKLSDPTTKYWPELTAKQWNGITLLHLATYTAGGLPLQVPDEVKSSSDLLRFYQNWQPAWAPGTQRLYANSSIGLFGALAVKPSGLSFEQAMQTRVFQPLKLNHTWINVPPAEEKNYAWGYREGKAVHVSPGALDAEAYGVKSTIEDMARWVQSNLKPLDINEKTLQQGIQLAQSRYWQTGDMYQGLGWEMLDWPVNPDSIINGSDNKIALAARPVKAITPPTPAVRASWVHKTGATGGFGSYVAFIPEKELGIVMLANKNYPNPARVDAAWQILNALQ
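20 mM phosphate pH 7.0 + 0.01% (detergent screen) or 0.0001% Triton X-100; 5.3 nM AmpC reagent; cpd preinc 15 min RT; nitrocefin (800 uM stock) to start; A480 q20 s × 4 min; Activity was normalised to no-enzyme and no-compound control wells.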
Pf growth 48h – inhibits P. falciparum growth in the first generation, 48 h; P. falciparum luciferase growth in erythrocytes, 48 h; Potency, µM (highest dose often 28.7 µM), without a hit: top-dose activity change, negative = inhibition, usual class: inhibitors; actives 5.9% (n = 310,000); AID 504832; note: % is set by controls: 0 for no effect and ±100 for the full control effect
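Here the parasites carry a stable luciferase gene and grow inside erythrocytes in Albumax-based RPMI medium with compound for one erythrocytic cycle. Activity is scored as loss of luminescent signal.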
AmpC inh no detg – blocks E. coli AmpC beta-lactamase in detergent-free assay. AmpC nitrocefin hydrolysis, absorbance 480 nm, 0.0001% Triton. Potency, µM (highest dose often 57.1 µM), without a hit: top-dose activity change, negative = inhibition, usual class: inhibitors. actives 0.52% (n = 330,000). AID 485341;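 note: plate controls were no compound for no effect and no enzyme for full effect; nearly all actives have a fitted effect of over 20% in size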
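AmpC (5.3 nM in the dispensed reagent) in 20 mM phosphate pH 7.0 with 0.01% (detergent screen) or 0.0001% Triton X-100 was preincubated with compounds for 15 min at room temperature. Nitrocefin was then added from an 800 uM solution, and hydrolysis was followed at 480 nm.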
* marks the source's active call; other numbers are inactive results; ? = inconclusive; nt = no result given. This is a sample that favours compounds with a hit; in the whole collection about 12% have one here. Unless noted, calls come from the whole dose curve; as a rule, active = well fitted curve in the direction sought with a large enough effect; inconclusive = small, poorly fitted or top-dose-only effect, or another doubt; inactive = no such curve, though single readings can be large; an effect the other way counts as inactive or inconclusive. Potency is the fitted concentration of half-maximal effect.

SMILES | Pf growth 96h | Sm TGR inh | SARS PLpro yeast | AmpC inh detg | Pf growth 48h | AmpC inh no detg
COc1ccc(S(=O)(=O)N2CCCN(C)CC2)cc1 | 0.0% | 39.8µM* | 3.0% | 0.8% | 37.4% | -12.2%
CC(C)c1ccc(NC2CCCN(C(=O)c3cscn3)C2)cc1 (centres undefined) | ? | 7.9% | -2.6% | -5.1% | -3.0% | 3.8%
CC(=O)c1cccc(OCc2cc(C(=O)N(C)CCC3CCOCC3)no2)c1 | 4.4% | 2.24µM* | 4.1% | ? | 1.9% | 45.5%
COc1ccc(/C=N/Nc2cc(N3CCOCC3)ncn2)c(OC)c1 | ? | -6.8% | nt | -6.2% | -1.5% | -14.8%
CCN1C(=O)/C(=c2\sc3nc(=O)c(Cc4ccccc4)nn3c2=O)c2ccccc21 | 30.2% | 3.55µM* | 0.5% | 2.3% | 3.9% | -13.1%
CC(=O)N1C=CN(C(C)=O)C(c2cn(C)c3ccccc23)C1c1cn(C)c2ccccc12 (centres undefined) | 80.3% | 1.5% | 1.4% | -15.1% | 3.29µM* | 195.0%
O=S(=O)(NN1CCOCC1)c1cc(Cl)cc(Cl)c1O | 1.65µM* | 0.7% | 1.9% | -19.7% | -19.0% | -28.5%
COc1ccc(-c2cn(-c3cccc(C)c3)c(=O)[nH]2)cc1OC | 21.6% | 12.6µM* | 0.9% | 5.7% | 0.0% | -4.6%
CCCCCCCN1N=C(C)C(C(=O)c2ccccc2)C1=O (centres undefined) | 35.5% | 2.2% | 10µM* | 1.7% | nt | -13.8%
O=[N+]([O-])c1ccc(NC(=S)NCCc2ccccc2)cc1 | -1.5% | -29.7% | -81.2% | -5.1% | ? | -42.8%
COc1ccc(N(CC(=O)NCc2ccc3c(c2)OCO3)C(=O)CCC(=O)Nc2ccccn2)cc1 | 53.9% | 2.9% | 0.6% | -2.5% | 12.2% | -15.3%
Cc1ccc(-c2cc([C@H]3[C@H]4C=CC[C@@H](C)[C@@H]4C(=O)N3Cc3ccccc3)ccc2F)cc1 | ? | -33.9% | -3.1% | -9.9% | 10.4µM* | -3.7%
COC(=O)C1=C(C)N(CCc2ccc(OC)c(OC)c2)C(=O)/C1=C\N(C)C | nt | 7.94µM* | -2.7% | -1.7% | ? | 42.9%
O=C(CN1CCN(Cc2ccccc2)CC1)N/N=C/c1cccnc1 | 1.4% | 8.4% | -0.4% | 2.7% | 9.3% | -12.3%
O=C(CN1CCCCC1)Nc1ccc(NC(=O)c2ccccc2Cl)cc1Cl | 14.7µM* | -12.0% | -37.9% | -26.1% | -9.0% | -35.7%
COc1ccc(Cn2c(C3CCCCC3)nc3c(c(=O)c4ccccc4n3C)c2=O)cc1 | 2.33µM* | 6.5% | 0.9% | 1.9% | 3.29µM* | -12.9%
CCS(=O)(=O)N1CCN(c2ccc([N+](=O)[O-])c(NCc3cccnc3)c2)CC1 | 70.2% | 2.8% | -0.7% | 2.8% | -4.9% | 28.2%
OC1(Cc2cc(-c3ccccc3)no2)CCN(CCCc2ccccc2)CC1 | 3.29µM* | -1.5% | 3.5% | -6.1% | 6.57µM* | 20.0%
CCCS(=O)(=O)c1ncc(Cl)c(C(=O)N(Cc2ccccc2)Cc2ccco2)n1 | nt | 5.01µM* | nt | -8.7% | nt | nt
N#CCCn1cc(C=C2C(=O)NC(=O)NC2=O)c(-c2ccccc2)n1 | 14.1% | -12.7% | -1.7% | -6.5% | -6.8% | -42.1%
O=C(NCc1ccccn1)Nc1ccc(Cl)cc1Cl | ? | -19.8% | -4.5% | -1.7% | 67.3% | -4.7%
CCN(CC)C1CCN(C(=O)c2ccc3nc(Cc4ccc(OC)cc4)oc3c2)C1 (centres undefined) | ? | -0.2% | 0.7% | ? | ? | 43.8%
Cc1ccc2cc(/C=N/Nc3nc4ccccc4[nH]3)c(Cl)nc2c1 | ? | -7.5% | -15.9% | 4.2% | 0.738µM* | -18.4%
Clc1cc(Cl)cc(CN2CCSCC2)c1 | ? | 2.6% | 0.9% | -6.8% | ? | 2.1%
c1ccc2c(C3=NNC(=NC4CCCCC4)SC3)c[nH]c2c1 | 14.7µM* | 0.0% | 0.4% | -11.0% | ? | -17.1%
SMILES | Pf growth 96h | Sm TGR inh | SARS PLpro yeast | AmpC inh detg | Pf growth 48h | AmpC inh no detg
C[C@H](NC(=O)c1[nH]cnc1C(=O)Nc1ccc(CNC(=O)OC(C)(C)C)cc1)C(=O)OCc1ccccc1 | 29.9% | 9.4% | -0.2% | 2.2% | 9.28µM* | -27.0%
CC1=NN(c2ccccc2)C(=O)/C1=C\c1ccc(Oc2ccc([N+](=O)[O-])cc2[N+](=O)[O-])cc1 | 23.7% | 12.6µM* | -29.1% | ? | 0.0% | ?
CCCCN(C(=O)Cn1nnc2ccccc21)C(C(=O)NCc1ccco1)c1ccncc1 (centres undefined) | -9.2% | 56.2µM* | 1.9% | -0.8% | 8.0% | 15.1%
CC1CCCCC1NC(=O)/C(C#N)=C/c1ccc(F)c(F)c1 (centres undefined) | ? | 0.6% | -13.7% | -4.7% | 11.7µM* | -22.5%
CCN(CC(=O)Nc1ccc(N2CCOCC2)cc1)C(=O)COc1ccccc1OC | 13.9% | 5.4% | 0.6% | -1.2% | -3.2% | -5.7%
COc1ccc(/C=C2\CCc3c2nc2ccccc2c3C(=O)O)cc1OC | 119.1% | -14.8% | 0.1% | -14.9% | 48.5% | -18.9%
COc1ccc(S(=O)(=O)N(C)C)cc1NCC(=O)Nc1ccc(Br)c(C)c1 | ? | -3.4% | -0.3% | -4.5% | 10.4µM* | -40.1%
O=S(=O)(Nc1cccc(-c2ccc(N3CCCCCC3)nn2)c1)c1ccc(F)cc1 | -12.0% | 5.7% | 6.0% | -13.4% | 36.6% | ?
Cc1ccc(C)c(N2CCN(c3cnn(-c4nc5ccccc5s4)c(=O)c3Cl)CC2)c1 | 217.8% | 7.0% | 7.4% | 0.6% | 193.5% | -20.6%
O=S(=O)(CCN(CCS(=O)(=O)C(F)(F)F)CC1CCCO1)C(F)(F)F (centres undefined) | ? | ? | -0.4% | -9.4% | nt | -0.6%
CNC[C@H](CC1CCCCC1)NC[C@H](Cc1ccccc1)NCCC12CC3CC(CC(C3)C1)C2 | 2.08µM* | 7.6% | -6.8% | -14.5% | ? | 87.8%
CCOC(=O)C1CCN(C(=O)COc2ccc(N(C)S(=O)(=O)c3ccc(C)cc3)cc2)CC1 | 17.3% | -0.4% | 0.6% | 6.7% | 0.0% | 121.6%
COc1ccc(-c2cc(C)no2)cc1S(=O)(=O)NCc1ccco1 | nt | 31.6µM* | nt | -7.2% | nt | nt
Cc1ccc2c(c1)nnn2C1CCN(S(=O)(=O)c2cccc(S(=O)(=O)N(C)C)c2)CC1 | ? | 4.7% | 0.4% | 0.4% | 10.4µM* | -4.6%
CCCn1c(=N)n(CC(O)COc2cccc(C)c2)c2ccccc21 (centres undefined) | 128.6% | -19.9% | 7.1% | -11.1% | 10.4µM* | 18.2%
CC(C)N1CCC2(CC1)Oc1ccc(Br)cc1C1CC(c3cccnc3)=NN12 (centres undefined) | 13.1µM* | 7.2% | 1.5% | 5.2% | ? | -1.7%
CCCS(=O)(=O)c1nnnn1-c1cccc(OC)c1 | -1.5% | 5.62µM* | -27.2% | ? | ? | -11.9%
